In the supplement of paper PMC6555819:

What was measured:
Experiment in all cases: PBM binding z-score (relative to random genomic background probes); higher = stronger binding; sequences stand for … in GC…GCGATTGACAGCGTAGAATGAAGG
[1] = tested on: FXR:RXRa (NR concentration 270 nM, RXRa partner concentration 90 nM)
Summary of the method: (§1)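 Antibodies against each partner of ligand-free nuclear receptor dimers (one per run) detected binding on custom Agilent 4×180K protein-binding microarrays after 1 h incubation. The double-stranded probes had 34-nt variable regions carrying direct-repeat seeds, single-nucleotide variants, half-site ablations and random human genomic background sequences. Binding z-scores, from regression-normalized fluorescence, use the random background probes as reference.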

[2] = tested on: LXRa:RXRa (NR concentration 270 nM, RXRa partner concentration 90 nM)
Summary of the method: as §1

[3] = tested on: LXRa homodimer (NR concentration 270 nM)
Summary of the method: as §1

[4] = tested on: LXRb:RXRa (NR concentration 270 nM, RXRa partner concentration 90 nM)
Summary of the method: as §1

[5] = tested on: LXRb homodimer (NR concentration 270 nM)
Summary of the method: as §1

[6] = tested on: PPARa:RXRa (NR concentration 270 nM, RXRa partner concentration 90 nM)
Summary of the method: as §1

[7] = tested on: PPARg:RXRa (NR concentration 180 nM, RXRa partner concentration 90 nM)
Summary of the method: as §1

[8] = tested on: PPARg:RXRa 270nM:90nM, anti-RXR (NR concentration 270 nM, RXRa partner concentration 90 nM)
Summary of the method: as §1

[9] = tested on: PPARg:RXRa 30nM:10nM, anti-RXR (NR concentration 30 nM, RXRa partner concentration 10 nM)
Summary of the method: as §1

[10] = tested on: PPARg:RXRa 90nM:30nM, anti-RXR (NR concentration 90 nM, RXRa partner concentration 30 nM)
Summary of the method: as §1

[11] = tested on: PPARg:RXRa DBDmut IVT, anti-RXR (DBD mutation: RXRa K156A/R161A, NR concentration 270 nM, RXRa partner concentration 90 nM)
Summary of the method: as §1

[12] = tested on: PPARg:RXRa IVT, anti-PPARg (NR concentration 270 nM, RXRa partner concentration 90 nM)
Summary of the method: as §1

[13] = tested on: PPARg DBDmut:RXRa IVT, anti-PPARg (DBD mutation: PPARg1 K132A/R137A, NR concentration 270 nM, RXRa partner concentration 90 nM)
Summary of the method: as §1

[14] = tested on: PPARg DBDmut IVT, anti-PPARg (DBD mutation: PPARg1 K132A/R137A, NR concentration 270 nM)
Summary of the method: as §1

[15] = tested on: PPARg homodimer (NR concentration 180 nM)
Summary of the method: as §1

[16] = tested on: PXR:RXRa (NR concentration 270 nM, RXRa partner concentration 90 nM)
Summary of the method: as §1

[17] = tested on: PXR homodimer (NR concentration 270 nM)
Summary of the method: as §1

[18] = tested on: RARa:RXR (NR concentration 270 nM, RXRa partner concentration 90 nM)
Summary of the method: as §1

[19] = tested on: RARa homodimer (NR concentration 270 nM)
Summary of the method: as §1

[20] = tested on: RARb:RXRa (NR concentration 270 nM, RXRa partner concentration 90 nM)
Summary of the method: as §1

Row | Sequence | PBM binding z-score [1] | PBM binding z-score [2] | PBM binding z-score [3] | PBM binding z-score [4] | PBM binding z-score [5] | PBM binding z-score [6] | PBM binding z-score [7] | PBM binding z-score [8] | PBM binding z-score [9] | PBM binding z-score [10] | PBM binding z-score [11] | PBM binding z-score [12] | PBM binding z-score [13] | PBM binding z-score [14] | PBM binding z-score [15] | PBM binding z-score [16] | PBM binding z-score [17] | PBM binding z-score [18] | PBM binding z-score [19] | PBM binding z-score [20]
1 | GGAACGAGGGCATTCGAGTTGCTAGCATGGCGAT | 0.791 | 0.5 | -0.577 | -0.157 | -0.675 | 0.953 | 0.443 | 0.479 | -0.435 | -0.173 | 2.56 | 2.02 | -0.0761 | -0.825 | -0.911 | 2.3 | -0.0583 | 0.598 | -0.778 | 1.8
2 | ATATGTAGGTTTTCGGGTCATTCAGTTTGCGCAT | 3.26 | 2.94 | 1.41 | 3.14 | 1.57 | 4.19 | 3.95 | 4.14 | 1.9 | 3.5 | 5.6 | 5.42 | 1.9 | 1.31 | 2.39 | 4.14 | 8.75 | 3.74 | 1.72 | 2.17
3 | AGTCAAAGTTCAGGAAGAGGTAACGTAAAGCACG | 3.92 | 3.76 | 0.911 | 2.07 | 0.602 | 3.54 | 4.98 | 4.92 | 1.98 | 3.88 | 0.106 | 2.18 | 0.684 | 0.616 | 2.21 | 2.84 | 0.943 | 3.04 | 0.831 | 4.45
4 | CTCGAAAGGTCGGTTGAGGTGTGTATACGGATAA | 1.83 | 1.28 | -0.285 | 1.05 | 0.0615 | 2.13 | 0.162 | 0.619 | -0.0568 | 0.492 | -0.0512 | 0.529 | 0.177 | -0.218 | 0.679 | 1.43 | 0.289 | 1.53 | -0.365 | 2.68
